Results reported in PubChem BioAssay.
The source made the active and inactive calls. Unless noted, no rule for the calls is given here.

Columns and labels:
[1] = tested on: Wnt5a (protein binding on small-molecule microarray); test: Wnt5a binders on small-molecule microarray, primary screen, biophysical, 635/667 nm fluorescence (AID 1142); conditions: 635 nm fluorescence, higher = more signal;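 also: fluorescence read at 667 nm with signal to noise per printed feature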
[2] = cell viability in Huh7 cells, primary screen, cytotoxicity control for HCV replication inhibitor project, CellTiter-Glo luminescence, basal, 48 h (AID 1143); conditions: Huh7 HCV replicon, higher = more signal, called active from +8 up or from −8 down;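 also: Huh7 hepatoma cells carrying a hepatitis C replication reporter with no stimulus; test concentration not given here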
[3] = P. aeruginosa biofilm formation inhibitors, primary screen, PAO1 strain, BacTiter-Glo luminescence, LB-PBS (AID 1144); conditions: 12 h, higher = more signal
[4] = CREB reporter modulators without forskolin, primary screen, cell-based, PC12, CRE-LacZ reporter, unstimulated (AID 1145); conditions: no forskolin, luminescence, 4.5 h, higher = more signal, called active from +8 up or from −8 down
[5] = CREB reporter modulators under forskolin, primary screen, cell-based, PC12, CRE-LacZ reporter, forskolin-stimulated (AID 1146); conditions: luminescence, 4.5 h, higher = more signal, called active from +8 up or from −8 down;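 also: PC12 cells with 6xCRE LacZ reporter stimulated by forskolin 10 µM; beta-galactosidase reporter signal reflecting CREB driven transcription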
[6] = molecular target: Streptavidin (Streptomyces avidinii) (UniProt P22629); test: streptavidin binders on small-molecule microarray, primary screen, artefact control for SMM compound annotation, biophysical, 635/667 nm fluorescence (AID 1147); conditions: streptavidin binding, higher = more signal;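 also: signal reflects streptavidin binding to arrayed compounds as a control protein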
Streptavidin (Streptomyces avidinii), sequence (P22629 whole entry, looked up): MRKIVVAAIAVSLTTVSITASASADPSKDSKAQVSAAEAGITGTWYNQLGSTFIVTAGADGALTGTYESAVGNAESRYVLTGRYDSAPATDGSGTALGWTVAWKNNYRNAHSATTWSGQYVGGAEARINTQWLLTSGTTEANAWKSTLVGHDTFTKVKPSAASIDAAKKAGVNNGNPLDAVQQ

[7] = small-molecule binders of probe aInhba, primary screen, biochemical, small-molecule microarray, 635/667 nm fluorescence (AID 1148); conditions: higher = more signal;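 also: score merges 667nm spot fluorescence with signal-to-noise for antibody binding to printed compounds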
[8] = molecular target: Torsin-1A (Homo sapiens) (UniProt O14656); test: torsin A binders from cell lysate, primary screen, small-molecule microarray, wild-type, 635/667 nm (AID 1149); conditions: COS7 hTOR1A-WT lysate, 635 nm fluorescence, higher = more signal
Torsin-1A (Homo sapiens), sequence (O14656 whole entry, looked up): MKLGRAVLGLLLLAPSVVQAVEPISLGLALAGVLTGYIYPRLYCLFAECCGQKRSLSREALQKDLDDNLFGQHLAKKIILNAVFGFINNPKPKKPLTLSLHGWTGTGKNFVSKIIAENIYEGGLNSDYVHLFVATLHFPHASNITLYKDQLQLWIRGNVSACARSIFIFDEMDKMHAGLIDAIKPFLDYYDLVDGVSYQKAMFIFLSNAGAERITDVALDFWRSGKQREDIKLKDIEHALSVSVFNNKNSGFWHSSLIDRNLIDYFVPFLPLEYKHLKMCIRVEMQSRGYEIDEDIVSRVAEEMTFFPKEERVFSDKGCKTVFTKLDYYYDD

[9] = molecular target: Torsin-1A (Homo sapiens) (UniProt O14656); test: small-molecule binders of mutant TOR1A in lysate, primary screen, cell lysate, small-molecule microarray, COS7 lysate, 635/667 nm fluorescence (AID 1150); conditions: COS7 hTOR1A mutant lysate, 635 nm fluorescence, higher = more signal;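 also: score pools 667 nm emission and signal to noise measuring lysate protein binding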
[10] = tested on: Sonic hedgehog protein (Shh); test: small-molecule binders of Shh protein, primary screen, biochemical, small-molecule microarray, 635/667 nm fluorescence (AID 1151); conditions: small-molecule microarray binding, 635 nm fluorescence; higher = more signal;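 also: Shh protein binding to compounds spotted on small-molecule microarray slides; score combines spot fluorescence intensity with signal-to-noise across triplicate slides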
[11] = E. coli DRC41 culture turbidity changes, primary screen, E. coli filamentation inducer project, strain DRC41, OD650, 48 h (AID 1152);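 also: E. coli MC1000 strain DRC41 lacking acrAB efflux pump and sulA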; conditions: E. coli DRC41 (acrAB sulA), higher = more signal, called active from +8 up or from −8 down
[12] = small-molecule binders of probe aLefty1, primary screen, biochemical, small-molecule microarray, 635/667 nm fluorescence (AID 1153); conditions: higher = more signal;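 also: score merges spot fluorescence with signal-to-noise ratio from the scanned slide images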
[13] = PSAC antagonists in infected red cells, primary screen, cell-based, P. falciparum Indochina, OD700, 1 h (AID 1154); conditions: P. falciparum Indochina infected RBC osmotic lysis, higher = more signal, called active from +8 up or from −8 down
[14] = PSAC antagonists in infected red cells, primary screen, cell-based, P. falciparum Indochina, OD700, 2 h (AID 1155);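 also: lysis reports solute entry through the parasite surface anion channel PSAC; channel blockers reduce lysis of infected cells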; conditions: P. falciparum Indochina infected erythrocytes, osmotic lysis OD700; higher = more signal, called active from +8 up or from −8 down
[15] = osmotic lysis modulators in infected erythrocytes, primary screen, PSAC antagonist project, cell-based, P. falciparum Indochina, OD700, 3 h (AID 1156); conditions: higher = more signal, called active from +8 up or from −8 down
[16] = PSAC antagonists in infected red cells, primary screen, cell-based, P. falciparum Indochina, OD700, 18 h (AID 1157); conditions: P. falciparum Indochina infected erythrocytes, osmotic lysis OD700, 18 h; higher = more signal, called active from +8 up or from −8 down
[17] = modulators of S6 phosphorylation in cells, primary screen, cell-based, A549, cytoblot, luminescence, serum-stimulated (AID 1158); conditions: A549 phospho-S6 cytoblot, 5 h, higher = more signal;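 also: serum-stimulated A549 lung adenocarcinoma cells; signal is phosphorylated S6 detected by cytoblot immunostaining with HRP secondary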
[18] = molecular target: NADPH oxidase 2 (Homo sapiens) (UniProt P04839); test: NOX2-dependent H2O2 signal modulators, primary screen, NOX inhibitor project, cell-based, HEK293-NOX2, PMA-stimulated, Amplex Red fluorescence (AID 1159); conditions: 45 min, higher = more signal, called active from +8 up or from −8 down; also: test concentration not given here
NADPH oxidase 2 (Homo sapiens), sequence (P04839 whole entry, looked up): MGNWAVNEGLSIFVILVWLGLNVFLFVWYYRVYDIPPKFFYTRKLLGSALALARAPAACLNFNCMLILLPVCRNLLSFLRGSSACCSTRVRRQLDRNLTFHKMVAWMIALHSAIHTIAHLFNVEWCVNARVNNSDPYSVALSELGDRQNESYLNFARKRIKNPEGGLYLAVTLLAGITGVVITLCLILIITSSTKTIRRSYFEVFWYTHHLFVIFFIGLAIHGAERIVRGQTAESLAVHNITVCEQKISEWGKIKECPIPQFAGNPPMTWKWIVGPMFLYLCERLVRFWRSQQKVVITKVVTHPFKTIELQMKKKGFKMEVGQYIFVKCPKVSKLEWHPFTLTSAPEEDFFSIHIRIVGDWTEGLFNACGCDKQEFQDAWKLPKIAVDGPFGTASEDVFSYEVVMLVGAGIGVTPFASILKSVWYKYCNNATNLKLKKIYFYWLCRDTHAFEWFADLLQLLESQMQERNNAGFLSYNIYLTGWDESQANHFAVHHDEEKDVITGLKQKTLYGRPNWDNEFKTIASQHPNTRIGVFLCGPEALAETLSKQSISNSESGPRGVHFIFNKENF

[19] = molecular target: NADPH oxidase 4 (Homo sapiens) (UniProt Q9NPH5); test: NOX4-dependent H2O2 signal modulators, primary screen, NOX inhibitor project, cell-based, HEK293-NOX4, tetracycline-induced, Amplex Red fluorescence (AID 1160); conditions: 45 min, higher = more signal, called active from +8 up or from −8 down
NADPH oxidase 4 (Homo sapiens), sequence (Q9NPH5 whole entry, looked up): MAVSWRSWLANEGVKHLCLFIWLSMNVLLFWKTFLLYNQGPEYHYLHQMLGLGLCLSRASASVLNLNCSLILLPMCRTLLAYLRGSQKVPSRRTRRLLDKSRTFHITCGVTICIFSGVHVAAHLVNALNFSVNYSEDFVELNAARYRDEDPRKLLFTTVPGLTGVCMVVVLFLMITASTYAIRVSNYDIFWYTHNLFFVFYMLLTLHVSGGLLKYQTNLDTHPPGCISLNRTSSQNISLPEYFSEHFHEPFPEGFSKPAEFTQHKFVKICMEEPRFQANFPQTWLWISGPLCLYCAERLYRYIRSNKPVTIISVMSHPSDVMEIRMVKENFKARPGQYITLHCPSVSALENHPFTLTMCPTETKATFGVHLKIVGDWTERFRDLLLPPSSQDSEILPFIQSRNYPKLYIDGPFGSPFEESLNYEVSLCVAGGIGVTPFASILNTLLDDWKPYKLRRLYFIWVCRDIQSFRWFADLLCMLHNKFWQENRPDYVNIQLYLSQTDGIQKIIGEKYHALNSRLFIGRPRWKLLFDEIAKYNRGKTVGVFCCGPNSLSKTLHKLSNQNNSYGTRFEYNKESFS

[20] = molecular target: NADPH oxidase 5 (Homo sapiens) (UniProt Q96PH1); test: NOX5-dependent H2O2 signal modulators, primary screen, NOX inhibitor project, cell-based, HEK293-NOX5, Amplex Red fluorescence (AID 1161); conditions: HEK293-NOX5, ionomycin, 45 min, higher = more signal
NADPH oxidase 5 (Homo sapiens), sequence (Q96PH1 whole entry, looked up): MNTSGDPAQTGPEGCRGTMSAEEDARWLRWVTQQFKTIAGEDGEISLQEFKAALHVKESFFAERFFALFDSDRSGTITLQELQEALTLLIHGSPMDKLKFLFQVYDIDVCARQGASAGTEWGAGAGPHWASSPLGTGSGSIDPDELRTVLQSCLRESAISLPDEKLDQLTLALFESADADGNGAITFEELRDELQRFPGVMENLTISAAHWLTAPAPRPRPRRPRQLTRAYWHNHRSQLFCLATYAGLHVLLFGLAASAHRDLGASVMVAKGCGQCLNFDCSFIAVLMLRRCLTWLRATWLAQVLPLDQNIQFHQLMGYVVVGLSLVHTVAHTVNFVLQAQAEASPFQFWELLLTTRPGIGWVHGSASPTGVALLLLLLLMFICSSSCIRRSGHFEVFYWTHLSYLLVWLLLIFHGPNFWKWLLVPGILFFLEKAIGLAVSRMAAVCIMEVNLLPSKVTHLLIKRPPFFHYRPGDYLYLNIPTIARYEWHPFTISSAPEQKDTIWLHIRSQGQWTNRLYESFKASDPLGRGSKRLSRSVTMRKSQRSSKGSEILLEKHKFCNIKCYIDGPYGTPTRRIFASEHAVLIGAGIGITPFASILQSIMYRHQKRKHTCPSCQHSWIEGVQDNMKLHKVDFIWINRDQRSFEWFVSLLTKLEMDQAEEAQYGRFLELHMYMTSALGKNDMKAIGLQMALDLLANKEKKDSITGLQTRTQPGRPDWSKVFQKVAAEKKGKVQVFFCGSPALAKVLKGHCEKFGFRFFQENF

| SMILES | composite z-score [1] | z-score [2] | z-score [3] | z-score [4] | z-score [5] | composite z-score [6] | composite z-score [7] | composite z-score [8] | composite z-score [9] | composite z-score [10] | z-score [11] | composite z-score [12] | z-score [13] | z-score [14] | z-score [15] | z-score [16] | z-score [17] | z-score [18] | z-score [19] | z-score [20] |
| --- | --- | --- | --- | --- | --- | --- | --- | --- | --- | --- | --- | --- | --- | --- | --- | --- | --- | --- | --- | --- |
| COC(=O)[C@H](C)NC(=O)CCC1CC(OC(=O)NCc2ccc3c(c2)OCO3)CC2(CCCC(COC(=O)NCCc3ccccc3OC)O2)O1 (stereo not given in full) | -0.0418 | -0.643 (inactive) | 0.301 (inactive) | 0.0167 (inactive) | 0.711 (inactive) | -0.0673 | -0.154 | 0.465 | 0.182 | -0.004 | -0.0563 (inactive) | -0.162 | 20.9 (active) | 5.56 (inactive) | -0.257 (inactive) | 0.566 (inactive) | 1.15 | 0.221 (inactive) | 0.301 (inactive) | 0.339 |
| COC(=O)CC=C[C@@H](C)[C@@H](C=NOCC[C@@H]1C=C[C@H](OC(C)=O)[C@@H](COC(C)=O)O1)OC | 0.38 | 0.309 (inactive) | 0.711 (inactive) | -0.557 (inactive) | 0.0921 (inactive) | -0.227 | 0.0565 | 0.563 | 0.359 | 0.19 | -0.35 (inactive) | -0.0969 | 0.551 (inactive) | 0.239 (inactive) | -0.5 (inactive) | 0.171 (inactive) | -0.801 | 0.464 (inactive) | 0.934 (inactive) | 0.855 |
| COC(=O)[C@@H]1CC[C@H](C)[C@@H](c2ccc(C)cc2)N1C(=O)c1ccc(C=NO[C@H](C)c2cn([C@@H]3COC[C@H]3O)nn2)cc1 | 0.177 | -0.228 (inactive) | 0.068 (inactive) | 2.34 (inactive) | -0.377 (inactive) | -0.243 | 0.0001 | 0.28 | 0.603 | 0.749 | 0.153 (inactive) | 0.109 | 22.6 (active) | 3.19 (inactive) | 0.615 (inactive) | 1.52 (inactive) | -0.477 | -0.166 (inactive) | 0.124 (inactive) | 0.196 |
| CCOC(=O)NN=C1C[C@@H](O)[C@@H](O)[C@@H]2[C@@H]3C(=O)N(Cc4ccc5c(c4)OCO5)C(=O)[C@@H]3CC[C@H]12 | -0.193 | -0.136 (inactive) | 1.46 (inactive) | -0.658 (inactive) | 0.619 (inactive) | -0.563 | -0.128 | -0.566 | -0.282 | 0.14 | 0.245 (inactive) | -0.239 | 5.49 (inactive) | 0.756 (inactive) | 0.41 (inactive) | 0.476 (inactive) | -0.4 | -3.49 (inactive) | -0.0101 (inactive) | -0.598 |
| CO[C@H]1COC(=O)[C@@H](C)COC(=O)[C@H](COCc2ccccc2)NC(=O)CC=C[C@H]1C | -0.171 | 0.27 (inactive) | -1.04 (inactive) | -0.567 (inactive) | -0.985 (inactive) | -0.807 | -0.203 | 0.436 | 0.491 | 1.88 | -1.17 (inactive) | -0.0654 | -0.262 (inactive) | 0.149 (inactive) | -0.0011 (inactive) | 0.156 (inactive) | 0.503 | -1.95 (inactive) | 0.126 (inactive) | 0.284 |
| CCOC(=O)NN=C1C[C@@H](O)[C@@H](O)[C@@H]2[C@@H]3C(=O)N(C(C)(C)C)C(=O)[C@@H]3CC[C@H]12 | 0.138 | -0.0395 (inactive) | 0.655 (inactive) | -0.295 (inactive) | 0.269 (inactive) | 0.344 | 0.0427 | 0.446 | 0.307 | 0.187 | 1.04 (inactive) | 0.0701 | 0.521 (inactive) | 0.16 (inactive) | 0.786 (inactive) | 0.18 (inactive) | 0.698 | -1.89 (inactive) | 0.644 (inactive) | 0.0282 |
| CCOC(=O)[C@H](CC(C)C)NC(=O)CCC1CC(OC(=O)NCc2ccc3c(c2)OCO3)CC2(CCCC(COC(=O)NCC3CCCCC3)O2)O1 (stereo not given in full) | 0.222 | -1.86 (inactive) | -0.0968 (inactive) | -0.0732 (inactive) | 0.389 (inactive) | 0.354 | 0.0471 | 0.0886 | 0.392 | 1.52 | 0.192 (inactive) | 0.237 | 1.35 (inactive) | 0.0043 (inactive) | -0.116 (inactive) | -0.0704 (inactive) | 0.542 | -0.541 (inactive) | 0.563 (inactive) | 0.61 |
| C#CCCCON=C1C[C@@H](O)[C@@H](O)[C@@H]2[C@@H]3C(=O)N(CC)C(=O)[C@@H]3CC[C@@H]12 | -0.0855 | 0.0213 (inactive) | -0.327 (inactive) | -0.116 (inactive) | -0.14 (inactive) | -0.0757 | -0.181 | 0.787 | 0.555 | 1.2 | -0.229 (inactive) | -0.243 | 0.299 (inactive) | 0.363 (inactive) | -0.26 (inactive) | -0.0637 (inactive) | -0.595 | 0.275 (inactive) | 0.764 (inactive) | -0.64 |
